Records with an inconclusive call do not appear. Active and inactive are the calls of the source. Rule for the calls: active = hit-call score of the fitted dose curve at least 0.9, where 1 is the maximum; inconclusive = response in the unintended direction; inactive = score below 0.9.

human Acid Phosphatase 1 (ACP1), ACP1 (gene 52), sequence (P24666 whole entry, looked up): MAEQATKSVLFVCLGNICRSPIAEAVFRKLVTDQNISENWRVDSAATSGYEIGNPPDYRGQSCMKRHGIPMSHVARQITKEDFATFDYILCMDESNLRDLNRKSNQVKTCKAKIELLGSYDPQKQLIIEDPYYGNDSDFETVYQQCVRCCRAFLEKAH
human AKT serine/threonine Kinase 1 (AKT1), AKT1 (gene 207), sequence (P31749 whole entry, looked up): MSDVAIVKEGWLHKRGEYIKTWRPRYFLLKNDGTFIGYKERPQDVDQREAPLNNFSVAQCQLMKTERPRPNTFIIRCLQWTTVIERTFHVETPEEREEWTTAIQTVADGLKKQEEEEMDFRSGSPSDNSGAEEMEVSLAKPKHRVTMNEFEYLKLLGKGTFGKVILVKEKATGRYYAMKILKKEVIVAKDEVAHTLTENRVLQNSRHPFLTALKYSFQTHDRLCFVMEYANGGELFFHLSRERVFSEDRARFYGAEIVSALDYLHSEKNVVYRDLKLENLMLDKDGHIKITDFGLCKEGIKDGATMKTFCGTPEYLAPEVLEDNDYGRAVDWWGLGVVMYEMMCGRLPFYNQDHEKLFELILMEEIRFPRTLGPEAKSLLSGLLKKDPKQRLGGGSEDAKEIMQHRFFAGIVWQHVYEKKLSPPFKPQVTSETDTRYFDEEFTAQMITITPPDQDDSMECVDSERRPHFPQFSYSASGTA

One experiment deals with human Caspase 2 (CASP2), CASP2 (gene 835) (UniProt P42575). The experiment is described as follows: NVS_ENZ_hCASP2: NovaScreen (NVS) Enzymatic Assay for human Caspase 2 (CASP2) (AID 2283135). An outline of the steps: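 Single-point duplicate testing at 25 uM preceded concentration series topping at 50 uM. Activity of the recombinant E. coli-derived protease was followed by fluorescent substrate cleavage 1 h post-dosing, relative to DMSO.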
human Caspase 2 (CASP2), CASP2 (gene 835), sequence (P42575 whole entry, looked up): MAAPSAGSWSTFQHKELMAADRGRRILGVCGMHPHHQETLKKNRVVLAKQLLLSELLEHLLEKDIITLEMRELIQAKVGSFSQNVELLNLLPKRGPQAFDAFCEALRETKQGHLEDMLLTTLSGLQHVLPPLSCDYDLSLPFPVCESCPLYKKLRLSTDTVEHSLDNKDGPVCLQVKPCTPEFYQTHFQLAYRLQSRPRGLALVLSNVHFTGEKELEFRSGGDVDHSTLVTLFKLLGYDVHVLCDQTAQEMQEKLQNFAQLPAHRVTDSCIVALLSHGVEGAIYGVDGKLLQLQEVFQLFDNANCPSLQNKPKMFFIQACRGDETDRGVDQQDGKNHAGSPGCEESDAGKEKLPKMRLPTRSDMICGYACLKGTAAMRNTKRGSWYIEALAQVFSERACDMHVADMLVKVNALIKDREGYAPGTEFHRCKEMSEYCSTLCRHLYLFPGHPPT
On to `Clc1cccc(Cl)c1Cl`, for which the outcome was inactive.

Take `O=C(N[C@H]1CN2CCC1CC2)c1ccc2c(c1)OCCO2`: the compound was classed as inactive. The AC50 is the concentration giving half of the maximal activity seen. For `CC(C)O.CC(C)O.OCCN(CCO)CCO.OCCN(CCO)CCO.[Ti]`, the AC50 was 3.12 µM (active).

For the next experiment, the target named is human Acid Phosphatase 1 (ACP1), ACP1 (gene 52) (UniProt P24666). The experiment in a line: NVS_ENZ_hACP1: NovaScreen (NVS) Enzymatic Assay for human Acid Phosphatase 1 (ACP1) (AID 2283136). The method, boiled down:
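Cell-free fluorescence read-out of phosphatase activity, substrate and product separated by mobility shift, taken 1.5 h after compound addition; protein produced in Sf9. Single 25 uM duplicate screen, followed by concentration series for actives, scored as signal loss relative to DMSO.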
For `N#Cc1cccnc1`, the compound was called inactive. For the compound `Clc1cccc(Cl)c1Cl`, the result was inactive. The same measure, in the same setting: as for `CCCCCCCCCCCCc1cccc(S(=O)(=O)O)c1`, the entry is “inactive”.

The target in the next experiment is human Caspase 5 (CASP5), CASP5 (gene 838) (UniProt P51878). The experiment in a line: NVS_ENZ_hCASP5: NovaScreen (NVS) Enzymatic Assay for human Caspase 5 (CASP5) (AID 2283137). An outline of the steps: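 Loss of fluorescent signal versus DMSO scored for E. coli-derived human CASP5 cleaving a fluorescent substrate, 2 h post-dosing; compounds first tested at 25 uM in duplicate, hits rerun in concentration series with 50 uM top concentration.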
human Caspase 5 (CASP5), CASP5 (gene 838), sequence (P51878 whole entry, looked up): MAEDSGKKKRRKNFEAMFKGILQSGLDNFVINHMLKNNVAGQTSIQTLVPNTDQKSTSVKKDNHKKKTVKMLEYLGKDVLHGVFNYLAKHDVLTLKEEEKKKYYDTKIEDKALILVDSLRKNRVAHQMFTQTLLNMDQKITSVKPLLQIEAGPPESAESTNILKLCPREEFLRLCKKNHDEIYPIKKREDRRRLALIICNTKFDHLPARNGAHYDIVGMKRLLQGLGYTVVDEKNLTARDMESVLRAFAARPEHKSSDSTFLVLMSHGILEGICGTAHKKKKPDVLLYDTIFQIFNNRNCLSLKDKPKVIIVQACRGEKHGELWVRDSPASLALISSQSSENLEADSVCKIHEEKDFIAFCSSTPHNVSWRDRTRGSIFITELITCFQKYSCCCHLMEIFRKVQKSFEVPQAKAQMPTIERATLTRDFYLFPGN
As for `Nc1c(Oc2ccccc2)cc(O)c2c1C(=O)c1ccccc1C2=O`, the AC50 was 0.133 µM (active). On the same count and under the same terms, as for `O=c1oc2ccccc2c(O)c1C(CC(O)c1ccc(-c2ccc(Br)cc2)cc1)c1ccccc1` (centres undefined), the figure is 9.45 µM (active); as for `CC(C)O.CC(C)O.OCCN(CCO)CCO.OCCN(CCO)CCO.[Ti]`, 1.81 µM (active). The same measure, in the same setting: as for `Nc1ccc(N)cc1`, the figure is 5.42 µM (active).

The next experiment has as its target human AKT serine/threonine Kinase 1 (AKT1), AKT1 (gene 207) (UniProt P31749). The experiment in a line: NVS_ENZ_hAKT1: NovaScreen (NVS) Enzymatic Assay for human AKT serine/threonine Kinase 1 (AKT1) (AID 2283138). The method, boiled down:
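Screening first at 25 uM (duplicate), with threshold-passing chemicals re-tested in concentration series to a 50 uM maximum. Kinase activity read by fluorescence with mobility-shift separation of substrate and product, 1 h after dosing, DMSO baseline.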
Consider `Oc1cc(Cl)c(Cl)cc1Cl`, for which the call was inactive. For the compound `CCCCCCCCCCCCc1cccc(S(=O)(=O)O)c1`, the half-maximal activity concentration (AC50) was 35 µM (active). Consider `COc1ccccc1N`, for which the compound was classed as inactive. For the compound `CC(C)O.CC(C)O.OCCN(CCO)CCO.OCCN(CCO)CCO.[Ti]`, the half-maximal activity concentration (AC50) is 0.00319 µM (active).

The values are drawn from PubChem BioAssay (EPA / NIEHS).
